Each structure is given as a SMILES string.

Results on one compound are retold here after PubChem BioAssay AID2088 (The Scripps Research Institute Molecular Screening Center, 2009).

The assay is described as follows: HeLa cell cycle G2/M accumulation – FACS, mechanism study for Wee1 degradation inhibitor project, late-stage follow-up (AID 2088). The following applies: HeLa Wee1-luciferase degradation, luminescence, G2/M arrest assay, compound-treated cells, stronger effect = higher value, concentration not given here.

`Cc1ccnc(NC(=O)CCCOc2cc(=O)n(C)c3ccccc23)c1`: the G2/M cells stood at 30.5%.
